In the library only some 4.6% were active in any assay of this set; here they are far more common.
D1 potentiator: Potentiators of Human D1 Dopamine Receptor: qHTS; D(1A) dopamine receptor (Homo sapiens), P21728; HEK293 TREx D1 cells, calcium flux, dopamine EC20 potentiation; potentiation, % at 10 µM; actives 0.036% (n = 360,000); in the data active = potentiation above about 30%
Target sequence (P21728 whole entry, looked up): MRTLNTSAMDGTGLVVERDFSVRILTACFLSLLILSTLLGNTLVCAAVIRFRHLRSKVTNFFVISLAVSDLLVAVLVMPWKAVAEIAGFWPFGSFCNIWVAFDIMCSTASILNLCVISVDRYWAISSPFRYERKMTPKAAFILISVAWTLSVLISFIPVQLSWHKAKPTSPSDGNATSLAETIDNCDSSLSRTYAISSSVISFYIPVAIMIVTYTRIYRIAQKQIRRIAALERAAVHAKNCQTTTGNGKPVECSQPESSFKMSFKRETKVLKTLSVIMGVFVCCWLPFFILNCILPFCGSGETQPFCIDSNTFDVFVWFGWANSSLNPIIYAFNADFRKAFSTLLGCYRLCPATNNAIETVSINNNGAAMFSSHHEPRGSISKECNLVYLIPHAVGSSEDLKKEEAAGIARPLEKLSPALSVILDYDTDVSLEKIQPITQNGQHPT
TRHR ag: qHTS for Small Molecule Agonists and Allosteric Enhancers of Human TRH Receptor: Primary Screen for Agonists. Thyrotropin-releasing hormone receptor (Homo sapiens), P34981. TRHR cells, calcium flux fluo-8, FDSS agonist mode. activation, % at 2 µM. actives 0.18% (n = 360,000). AID 493084, 2011
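Steps: seed TRHR cells overnight; add fluo-8 no-wash Ca dye, RT 30 min–1.5 h; record 10 s baseline; pin-transfer compounds; monitor fluorescence 1 cycle/s for the agonist window. Calcium increases flag candidate agonists.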
Epigenetic derep: Quantitative High-Throughput Screen for Regulators of Epigenetic Control | murine LDR cells, GFP reporter derepression, 30 h | Potency, µM (top dose mostly 53.9 µM), usual class: activators | actives 0.2% (n = 280,000); active = well fitted activation curve with a large enough effect; inconclusive = small, poorly fitted or top-dose-only effect; also: nearly all actives have a fitted effect of over 60% in size
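Murine LDR cells carrying a silenced, genomically integrated CMV-driven GFP reporter were exposed to compound for 30 hours at 37 C. After PBS washes, GFP-positive cells (20–120 um objects) were counted by laser-scanning microplate cytometry.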
TRHR enhancer: qHTS for Small Molecule Agonists and Allosteric Enhancers of Human TRH Receptor: Primary Screen for Enhancers; Thyrotropin-releasing hormone receptor (Homo sapiens), P34981; TRHR cells, fluo-8 calcium fluorescence, EC20 TRH enhancement; enhancement, % at 2 µM; actives 0.66% (n = 360,000); in the data active = enhancement above about 30%
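Enhancer read-out: after compound pinning and an initial kinetic agonist-mode read, an EC20 of TRH (10 nM final) was injected and fluo-8 calcium signal (Ex 480/Em 530) followed at 1 s/cycle for 100 cycles in TRHR-expressing cells.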
D1 ag: Allosteric Agonists of the Human D1 Dopamine Receptor: qHTS; D(1A) dopamine receptor (Homo sapiens), P21728; HEK293 T-REx D1 cells, calcium flux, agonist mode; activation, % at 2 µM; actives 1% (n = 360,000); AID 504660, 2011
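Inducible HEK293 T-REx D1 cells, force-coupled to calcium signalling, were plated at 4000 cells/well with tetracycline and held overnight at 30 C. After no-wash calcium dye loading, compound-evoked calcium rise over 180 s flagged agonists.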
D1 antagonist: Antagonist of Human D 1 Dopamine Receptor: qHTS; actives 3.2% (n = 360,000); AID 504652, 2011; activity change, negative = inhibition, % at 10 µM; HEK293 TREx D1 cells, calcium flux, dopamine EC80; stronger effect = lower value; in the data active = activity change below about -30%
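Tetracycline-induced HEK293 T-REx cells with force-coupled D1 receptor were loaded with a no-wash calcium dye. Compound was added after a 10 s baseline and read kinetically for 180 s; EC80 dopamine was then added and calcium flux followed another 180 s.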
A number is an active result; – = inactive; ? = inconclusive; · = no result given. Rule as the data show it, unless noted: active = activation above about 30%; inactive = the rest.

SMILES | D1 potentiator | TRHR ag | Epigenetic derep | TRHR enhancer | D1 ag | D1 antagonist
O=C(Nc1cccc(-c2nc3ccccc3o2)c1)c1cc([N+](=O)[O-])ccc1N1CCOCC1 | – | – | – | – | – | –
COc1ccc(-c2cc(C(F)(F)F)n3ncc(-c4ccccc4)c3n2)cc1 | – | – | ? | – | – | –
NC(=O)c1ccc(/C=N/O)nc1 | – | – | – | 38 | – | –
COc1ccccc1CNC(=O)c1ccc(C)s1 | – | – | – | – | – | -46.3
Brc1ccc(Nc2c3c(nc4nncn24)CCC3)cc1 | – | – | ? | – | – | –
O=C(CCCn1c(SCC(=O)c2ccc(F)cc2)nc2ccccc2c1=O)NCc1ccccc1 | – | – | – | – | – | –
Cc1cccc(CN2CCN([C@@H](c3ccccc3)c3ccc(Cl)cc3)CC2)c1 | · | · | – | · | · | ·
COCCCn1c(N)c(-c2nc3ccccc3n2C)c2nc3ccccc3nc21 | – | – | – | – | 77 | –
CCOC(=O)c1ccc(NC(=S)N2CCSC2c2ccc(Cl)cc2)cc1 (centres undefined) | – | – | – | – | 30.6 | –
COc1ccc(CCNC(=O)CC(=O)NCCc2ccc(OC)cc2)cc1 | – | – | · | – | – | –
Cc1csc2nc(COC(=O)c3cccc(NC(=O)c4cccc(Cl)c4)c3)cc(=O)n12 | – | – | ? | – | – | –
CC(=O)Nc1ccc(S(=O)(=O)Nc2cccc(-c3ccc(N4CCCCCC4)nn3)c2)cc1 | – | – | – | – | – | –
OC(CC#CCN1CCCC1)(c1ccccc1)c1ccccc1 | – | – | – | – | – | –
COc1cccc(-n2c(C)nnc2SCC(=O)Nc2ccccc2N2CCOCC2)c1 | – | – | – | – | – | –
CCOC(=O)C1CCN(S(=O)(=O)Cc2ccccc2)CC1 | – | – | – | – | – | –
CCOC(=O)C1=C(C)N=C2SCCC(=O)N2C1c1ccc(OCc2ccccc2)cc1 (centres undefined) | – | – | – | – | – | –
N#Cc1ccc(NC(=O)c2ccc3c(c2)nnn3C2CCCC2)cc1 | – | – | – | – | – | –
N#CN1CCC(NC(=O)c2cccc(C(F)(F)F)c2)CC1 | – | – | · | – | – | –
COc1ccc(CCC(=O)OC(C)C(=O)c2ccc(C)cc2)cc1 (centres undefined) | – | – | – | – | – | -36
O=C(Cc1cccc(F)c1)N1CCCC(CO)(Cc2ccc(F)cc2F)C1 (centres undefined) | – | – | · | – | – | –
O=C(Nc1cccc(NC(=O)c2ccccc2Cl)c1)c1ccc([N+](=O)[O-])o1 | – | – | · | – | – | -46.1
O=C(CCN1C(=O)CSc2ccccc21)Nc1ccc(C(F)(F)F)cc1 | – | – | · | – | – | -31.3
CCc1ccc2c(c1)NC(c1ccc(F)cc1)=NC(c1ccncc1)=N2 | – | – | – | – | – | –
CCOC(=O)C1CSC(CC(=O)Nc2ccc(OC(F)(F)F)cc2)C(=O)N1 (centres undefined) | – | – | – | – | – | -32.4
COCCNC(=O)C(OC(=O)c1cccs1)c1ccccc1 (centres undefined) | – | – | – | – | – | -36
Cc1nnc(SCc2cc(=O)[nH]c(Nc3nc(C)c4cc(C)c(C)cc4n3)n2)s1 | – | – | – | – | – | -73
CS(=O)(=O)c1sc(C#N)c2c1C(=O)CC(c1ccccc1)C2 (centres undefined) | – | – | – | – | – | -71.7
OC(CNCc1cccs1)c1ccccc1 (centres undefined) | – | – | · | – | – | -41.2

Compound activity as filed in PubChem BioAssay.
